{
  "source": "paper PMC12136788",
  "binders": {"B1": {"name": "chr22:36281679:36281692:-|3pUTR|ENSG00000100345|msi1_unk|total|mutant (ssRNA)", "RNA": "GGGAGUUCUACAGUCCGACGAUCUCUUGUGUCUACUCCCGGACUGGGCCCGAGGGUGGUUUACCUGCACCGUUGACUCAGUACCGUUUAAAAAUCUGCCACCUGCACAGGUAUUUUUGAAAGCAAAAUAAGGUUUUCUUUUUUCAACAGAGGAUUGAGCAUCA"}, "B2": {"name": "chr7:137227872:137228000:-|3pUTR|ENSG00000105894|msi1_unk|total|mutant (ssRNA)", "RNA": "GGGAGUUCUACAGUCCGACGAUCGGAACAUAAAAAGGACAUCAGCAAACAGGAUCAGUUAACUAUUGCAUUUAUAUGUACCGCCGGCUUUGUAUUCAAAAAUUAUCUACCGCUAAGUACACAAUAAGCAAAAACAAAAAGAAACAACAGAGGAUUGAGCAUCA"}, "B3": {"name": "ENSG00000165476:stop:overlap|stop_codon|ENSG00000165476|stop_codon|NA|stop_codon (ssRNA)", "RNA": "GGGAGUUCUACAGUCCGACGAUCAAGAGGUGCGGUACGGGUCACUAAAAUACAAAGUGAAGAAACGACCACAAGUGUAUUUUUAGUCAUCUACACGUCAAAUAUCCCAAGACAGAUUAUGCUAAAUACAUCGACUUCAUCUUCCAACAGAGGAUUGAGCAUCA"}, "B4": {"name": "ENSG00000138660:stop:overlap|stop_codon|ENSG00000138660|stop_codon|NA|stop_codon (ssRNA)", "RNA": "GGGAGUUCUACAGUCCGACGAUCCUGUAUUAGAACUGUCUGAUUCUGGCAUAAGGCAUUCUGACACAGAUCAACAGACUCGAUAGGGUAAAAUUGUGUGACCUUGUUUAUCAGUUAUGACCAAAUGUUAAAAACCAACUAGAACAACAGAGGAUUGAGCAUCA"}, "B5": {"name": "chr3:11557161:11557262:-|3pUTR|ENSG00000144560|msi1|total|mutant (ssRNA)", "RNA": "GGGAGUUCUACAGUCCGACGAUCCCUCUGACUUUAUACUGUUAUUACUGCAUUUAUUAUUUGCUAUAUUAACCGCUACUAACCCGAAAUCCGAUGAAGCAAGCAUGACAGACACAGCUGUGGAGGUCACAGCUGCUCCUUUUUCAACAGAGGAUUGAGCAUCA"}, "B6": {"name": "ENSG00000198589:be:win_7201|CDS|ENSG00000198589|bound_else_gene|NA|bound_elsewhere_windowed (ssRNA)", "RNA": "GGGAGUUCUACAGUCCGACGAUCGAGAGUGAAUUUGUUUCCUGCCAGCUUCACCAAUGGAUUGAUCUCAUUUUUGGCUAUAAACAGCAAGGACCAGAAGCUGUCCGAGCCCUCAAUGUGUUCUAUUACUUGACCUAUGAAGGACAACAGAGGAUUGAGCAUCA"}, "B7": {"name": "ENSG00000124766:be:win_1851|3pUTR|ENSG00000124766|bound_else_gene|NA|bound_elsewhere_windowed (ssRNA)", "RNA": "GGGAGUUCUACAGUCCGACGAUCAGAGACUUGAAGGAGUCUCCCCCUUCCUGCAUCACCACCUUGGUUUUGUUUUAUUUUGCUUCUUGGUCAAGAAAGGAGGGGAGAACCCAGCGCACCCCUCCCCCCCUUUUUUUAAACGCGCAACAGAGGAUUGAGCAUCA"}, "B8": {"name": "chr9:125236489:125236593:-|3pUTR|ENSG00000044574|msi1_unk|total|mutant (ssRNA)", "RNA": "GGGAGUUCUACAGUCCGACGAUCUGCCGACACUGAUCUGCCCGUGCUGUAAUAUUGUAAAUACUGGACUCAGGAACUUUUGUCCGGAAAAAAUUGAAAGAACUUAAGUCUCGAAUGUAAUUGGAAUCUUCACCUCAGAGUGGACAACAGAGGAUUGAGCAUCA"}, "B9": {"name": "chr12:64128047:64128160:+|CDS|ENSG00000196935|unk|FALSE|unique (ssRNA)", "RNA": "GGGAGUUCUACAGUCCGACGAUCGGCAGCCUGACCAACAUCAGCCGGCACGACUCCCUCAAGAAGAUCGACAGCCCUCCCAUUAGAAGGUCCACGUCAUCAGGGCAAUACACGGGCUUCAAUGACCACAAGCCACUGGACCCACAACAGAGGAUUGAGCAUCA"}, "B10": {"name": "chr11:30010719:30012678:-|CDS|ENSG00000182255|control|control|control (ssRNA)", "RNA": "GGGAGUUCUACAGUCCGACGAUCUUUGCUCAAGAAAUUUCGGAGCUCUACUUCUUCUUCCCUGGGGGACAAGUCAGAGUAUCUAGAGAUGGAAGAAGGAGUUAAGGAAUCUCUGUGUGCAAAGGAGGAGAAGUGUCAGGGAAACAACAGAGGAUUGAGCAUCA"}, "B11": {"name": "chr11:101473508:101473773:-|CDS|ENSG00000137672|control|control|control (ssRNA)", "RNA": "GGGAGUUCUACAGUCCGACGAUCUCCUCAAAUAAUAUCUGAAGGUCUUUAUGCAAUUGCUGUAGUUUUAAGUUUCUCUAGGAUAGCUUAUAUUUUACCAGCAAAUGAAAGCUUUGGACCUCUGCAGAUAUCACUUGGAAGAACCAACAGAGGAUUGAGCAUCA"}, "B12": {"name": "ENSG00000092201:stop:overlap|stop_codon|ENSG00000092201|stop_codon|NA|stop_codon (ssRNA)", "RNA": "GGGAGUUCUACAGUCCGACGAUCUUCCCCGCGUGCCAGCCUUGGUCAUGCAUAGCAGCACCUCUCGCAGUCUCUUCCCGCCCUAGAAGAGGCAACAUCCUUCCCUCCUACUCCGUGGUCACGUCUUGCUGCCCUCCCCUGCCGCAACAGAGGAUUGAGCAUCA"}, "B13": {"name": "chr8:143915815:143915916:-|3pUTR|ENSG00000178209|msi1|FALSE|unique (ssRNA)", "RNA": "GGGAGUUCUACAGUCCGACGAUCGCCAGGUGCCUUGGAGGGUCCCAAGCUGGGCCCCAGCCCACCCUCCUGUCUUCCCAGGGUAGCCCGCCUGCCAGUCCUAGCUGCACAGGGCAGCUGGGCCCAACCCUGUCUGUAGAGGGCCAACAGAGGAUUGAGCAUCA"}, "B14": {"name": "chr1:17067933:17068034:-|3pUTR|ENSG00000117115|msi1|total|mutant (ssRNA)", "RNA": "GGGAGUUCUACAGUCCGACGAUCACAUAAGGACCCUGGCCUACCCUCCAGCCCAACAGCCAGUUCUGGGUCAGCUGCCAACUCCGGGGUGGUUUGAUUAUCCCAUUGAAAUUCACCAGUGCCUUUGCCAAAGACCCUCUCAUUCAACAGAGGAUUGAGCAUCA"}},
  "note": "In all, about 5,800 sequences were measured (“enrichment r”: median about 0.68, highest 2% from about 11 on). These entries were drawn from the full list.",
  "data": [
    {"biological_target": "T1, UNK ZnF1-6 (called full-length) (human, UniProt Q9C0B0 30-357)", "T1 sequence": "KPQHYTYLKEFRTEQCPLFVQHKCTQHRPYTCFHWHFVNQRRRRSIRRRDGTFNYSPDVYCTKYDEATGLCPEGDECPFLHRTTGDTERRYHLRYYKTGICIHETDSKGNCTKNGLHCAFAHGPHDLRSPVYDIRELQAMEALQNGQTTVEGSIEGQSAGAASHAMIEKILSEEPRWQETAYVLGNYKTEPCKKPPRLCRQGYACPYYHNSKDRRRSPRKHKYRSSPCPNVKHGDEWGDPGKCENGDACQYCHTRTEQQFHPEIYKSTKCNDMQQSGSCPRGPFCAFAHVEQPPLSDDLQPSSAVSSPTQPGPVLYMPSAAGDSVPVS", "assay": "nsRBNS (natural sequence RNA bind-n-seq); RBNS binding buffer (assumed for nsRBNS): 25 mM Tris pH 7.5, 150 mM KCl, 3 mM MgCl2, 0.01% Triton X-100, 500 ug/ml BSA, 20 U/ml SUPERase-In, 4 C; UNK is unkempt and MSI1 is Musashi-1; names of the RNAs are library labels; protein concentration not given here; high values mean tight binding", "units": {"binding signal": "enrichment R"}, "values": [
      {"binder": "B1", "binding signal": 0.546},
      {"binder": "B2", "binding signal": 0.517},
      {"binder": "B3", "binding signal": 0.648},
      {"binder": "B4", "binding signal": 0.713},
      {"binder": "B5", "binding signal": 0.51},
      {"binder": "B6", "binding signal": 0.478},
      {"binder": "B7", "binding signal": 0.704},
      {"binder": "B8", "binding signal": 0.446},
      {"binder": "B9", "binding signal": 1.28},
      {"binder": "B10", "binding signal": 0.697},
      {"binder": "B11", "binding signal": 0.473},
      {"binder": "B12", "binding signal": 0.859},
      {"binder": "B13", "binding signal": 1.03},
      {"binder": "B14", "binding signal": 0.749}
    ]}
  ]
}
